# Measured values taken from PubChem BioAssay (NCATS).
# Assay: qHTS profiling of the MIPE4 collection as inhibitors of Plasmodium falciparum (DD2) proliferation (AID 743345)
# Details: P. falciparum Dd2 in erythrocytes, SYBR Green DNA, 72 h; at 28.5 µM (top of the series) unless noted
# In short: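 Erythrocytes infected with P. falciparum (0.3% parasitemia, 2.5% hematocrit) incubated with compounds 72 h at 37 C, 5% CO2. Lysis with saponin/Triton buffer containing SYBR Green I, overnight at room temperature in the dark; DNA fluorescence (485/535 nm) normalised to 0.29 uM artemisinin and DMSO.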
row,Compound,"parasite growth remaining, % of DMSO control (lower = more inhibition)"
1,COc1ccc(-n2c(C)c([N+](=O)[O-])c3ccc(O)cc32)cc1,78.7%
2,Cc1c[nH]c(C=C2C(=O)Nc3ccccc32)c1CCC(=O)O,38.5%
3,CCn1c(C(=O)N(C2CC2)C2CC2)cc2c3c(ncn3C)c(Nc3cc(C)n(C)n3)nc21,12.4%
4,CC(C)C[C@H](CC(=O)O)C(=O)N[C@@H](Cc1c[nH]c2ccccc12)C(=O)N[C@@H](C)c1ccccc1,77.8%
5,CN[C@@H](C)C(=O)N[C@H]1CN(C(=O)CC(C)C)CC[C@H]2CC[C@@H](C(=O)NC(c3ccccc3)c3ccccc3)N2C1=O,55%
6,NC(=O)NN=Cc1ccc([N+](=O)[O-])o1,48.9%
7,Clc1cc(Cl)cc(CNc2ncncc2-c2ccc3c(c2)OCO3)c1,47.6%
8,CC(C)=CC[C@@H](O)C1=CC(=O)c2c(O)ccc(O)c2C1=O,5.8%
9,NS(=O)(=O)c1cccc2c1C(=O)c1cccc(O)c1C2=O,6.12%
10,O=C(O)c1ccccc1C(=O)Nc1ccc(-c2ccccc2)cc1,104%
